Screen size: about 1,800 compounds; about 50 (3%) showed activity. The sample as a whole holds a higher share of actives than the screen did. A number with no mark means an inactive call.
tested on: mouse p16Ink4a+/- lung fibroblasts (INKBRITE, bleomycin-injured); experiment: percentage of GFP+ (p16Ink4a+) fibroblasts among all cells in well; higher = less depletion of p16Ink4a+ cells, active = 20 or less; conditions: 1 µM; 3 days

SMILES	percentage of GFP+
CC[C@@H]1[C@@H](C)O[C@@](O)([C@@H](C)[C@H](O)[C@H](C)[C@H]2OC(=O)/C=C/C=C/[C@H](C)[C@H]([C@@H](C)[C@@H](O)[C@H](C)[C@@]3(O)C[C@@H](O[C@H]4C[C@H](O)[C@H](O)[C@H](C)O4)[C@H](CC)[C@@H](C)O3)OC(=O)/C=C/C=C/[C@H]2C)C[C@H]1O[C@H]1C[C@H](O)[C@H](O)[C@H](C)O1 [Elaiophylin]	11.1% (active)
C[C@](O)(COc1ccc(C#N)cc1)C(=O)Nc1ccc(C#N)c(C(F)(F)F)c1	43.3%
CO[C@H]1CCC(O[C@H]2C[C@H]([C@]3(C)CC[C@]4(C[C@H](O)[C@@H](C)[C@@H]([C@@H](C)/C=C(\C)C(=O)[C@H](C)C[C@H](C)C(=O)O)O4)O3)O[C@]3(O[C@@H]([C@H]4O[C@@](O)(CO)[C@H](C)C[C@@H]4C)C[C@@H]3C)[C@@H]2C)O[C@@H]1C (stereo not given in full) [Nanchangmycin]	18.5% (active)
O=P1(NCCCl)OCCCN1CCCl (stereo not given) [Ifosfamide]	45.7%
C=CC[C@]1(O)CC[C@H]2[C@@H]3CCC4=CC(=O)CCC4=C3C=C[C@@]21C [Altrenogest]	48.5%
CN1CCN(c2nc3ccccc3nc2Cl)CC1	42.1%
CN1CCC(c2c[nH]c3ccc(O)cc23)CC1	45.6%
CCC1=C[C@@H]2CN3CCc4c([nH]c5ccccc45)[C@@](C(=O)OC)(C2)[C@@H]13 [Catharanthine]	47.9%
CCC1(C)CC(=O)NC(=O)C1 [Bemegride]	48.1%
CCCN1C[C@H](CSC)C[C@@H]2c3cccc4[nH]cc(c34)C[C@H]21 [Pergolide]	54.5%
CN1c2ccccc2C(NCCCCCCC(=O)O)c2ccc(Cl)cc2S1(=O)=O (stereo not given) [Tianeptine]	29.5%
Cc1ccccc1-n1c(Cn2ncc3c(N)ncnc32)nc2cccc(C)c2c1=O	38.7%
Cc1cc(C(=O)CN2CCCC2)c(C)n1-c1ccc(F)cc1	51.3%
CC(C)[C@]12O[C@H]1[C@@H]1O[C@]13[C@]1(O[C@H]1C[C@H]1C4=C(CC[C@@]13C)C(=O)OC4)[C@@H]2O [Triptolide]	4.17% (active)
O=[N+]([O-])c1ncc[nH]1 [Azomycin]	43.5%
